Consider 40 compounds from PubChem BioAssay (NCI).

Structures are written as SMILES. This is part of a sample that, as a whole, favours compounds with a hit. Of some 83,000 tested, about 20% had one in any assay.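 Note: values are percent growth. 100 is the growth of untreated cells, values between 100 and 0 indicate rising inhibition; between -100 and 0 indicates cell death.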 Unmarked numbers belong to inactive results. Activity calls are given as the source filed them.

This assay concerns OVCAR-4 ovarian. The experiment in a line: NCI-60 one-dose screen, 48 h (100 = growth as untreated, 0 = no growth, -100 = all killed). The following applies: 10 µM. As for the experimental part: Growth inhibition of the OVCAR-4 human tumor cell line is measured as a screen for anti-cancer activity. Cells are grown in 96 well plates and exposed to the test compound for 48 hours. Compounds are tested at a single concentration, which is 10^-5 M for most compounds. The reported endpoint is percent growth (GI% or GIPRCNT), where numbers from 0 - 100% represent growth inhibition, and numbers from -100% - 0 represent cell death. For example, a value of 40 represents 60% growth inhibition. A value of 0 means no net growth occurred over the course of the experiment. A value of -40 indicates 40% of cells at the beginning of the experiment died by the end of the experiment. A value of -100 means all cells are dead at the end of the experiment.
NCI-60 Human Tumor Cell Lines Screen was performed using the standard one-dose NCI protocol, which is described in more detail at https://dtp.cancer.gov/discovery_development/nci-60/default.htm.
Compounds with GIPRCNT values below 10 were considered active. Activity score was based on GIPRCNT using the following formula: […]
Score is 0 for GIPRCNT values of 100 or above, 50 for GIPRCNT values of 0, and 100 for GIPRCNT values of -100.
On to `CSc1nc(=O)n(Cc2ccc(Cl)cc2)c(=O)[nH]1`, for which the growth was 110%.

For `COc1ccc(-c2cc(/C=C3\C(=O)Nc4ccc(Cl)cc43)[nH]n2)cc1OC`, the growth was 19%.

With `Cc1ccc(CC#N)cc1C`, the growth is 109%.

As for `CN1CCCNc2c(c(=O)c2=O)NCCCN(C)CCCNc2c(c(=O)c2=O)NCCCN(C)CCCNc2c(c(=O)c2=O)NCCCN(C)CCCNc2c(c(=O)c2=O)NCCCN(C)CCCNc2c(c(=O)c2=O)NCCCN(C)CCCNc2c(c(=O)c2=O)NCCCN(C)CCCNc2c(c(=O)c2=O)NCCC1`, the growth was 66.5%.

As for `CCCCCC(=O)c1ccc(OCCCN2CCN(C(=O)OCC)CC2)cc1`, the growth is 85.1%.

Regarding `Clc1cc2c(c(CSc3nc4ccccc4n4cccc34)c1)OCOC2`, the growth was 3.98% (active).

On to `O=C(O)C(SC(C(=O)O)c1ccccc1)c1ccccc1` (stereo not given), for which the growth was 102%.

Turning to `O=C1OCC2=C1C(c1ccc(Cl)c(Cl)c1)c1cc3c(cc1N2CCO)OCCO3` (stereo not given), the growth is 55.7%.

With `c1ccc2c(c1)oc1c3cccnc3ccc21`, the growth is 83%.

As to `CC(=O)c1nc2ccccc2n1CCNC(N)=O`, the growth is 93.1%.

Consider `Cc1cc(N(CCCNc2ccnc3cc(Cl)ccc23)Cc2cccs2)nc(Cl)n1`, for which the growth is 31.8%.

Take `O=C(Nc1ccc(CO)cc1)c1ccccc1Nc1ccnc(C(F)(F)F)c1`: the growth is 98.2%.

On to `CC(C)=CCc1cc(O)cc2c1OC(C=C(C)C)C1=C2C(=O)C2=C(C1=O)S(=O)(=O)CCN2` (stereo not given), for which the growth is 5.54% (active).

Consider `Clc1ccc(Nc2ccnc(NCCCNc3ccnc4cc(Cl)ccc34)n2)cc1`, for which the growth is 6.79% (active).

In the case of `c1ccc(CP(Cc2ccccc2)c2ccccc2)cc1`, the growth was 113%.

As to `CC/C(=C(/c1ccc(OCCN(C)C)cc1)c1ccc(OC(=O)CCC(=O)c2c(C)[nH]c(/C=C3\N=C(c4ccc[nH]4)C=C3OC)c2C)cc1)c1ccccc1`, the growth is 37.4%.

Regarding `O=C(Nc1cccc(-n2cc(-c3ccncc3)c(-c3cc(O)cc(Cl)c3)n2)c1)c1cc(C(F)(F)F)cc(C(F)(F)F)c1`, the growth is 59.6%.

In the case of `COc1cc(-c2cc(/C=C3\C(=O)Nc4cc(Cl)ccc43)[nH]n2)cc(OC)c1OC`, the growth was 19%.

For `Cc1cc2c(C)c3cc(C)c(N)cc3nc2cc1N`, the growth was -2.48% (active).

Consider `CC1(C)CCC(=NNC(N)=S)CC1`, for which the growth was 112%.

Regarding `Oc1[nH]c2ccc(Cl)cc2c1/C=c1/ccc2c(c1)N=C(c1cc(F)cc(F)c1)N=2`, the growth is 68.5%.

For the compound `O=C1/C(=C\c2ccc(Cl)cc2)CN(C(=S)Nc2ccccc2)C/C1=C\c1ccc(Cl)cc1`, the growth was -26% (active).

Regarding `c1ccc(C(NC2CC3CCC2C3)c2ccccc2)cc1` (stereo not given), the growth is 108%.

As to `CCC(=O)N1C/C(=C/c2ccc(OC)cc2)C(=O)/C(=C/c2ccc(OC)cc2)C1`, the growth was 58.3%.

With `COc1ccc(-c2nc3ncccn3c2-c2nnc(-c3ccc(F)cc3)o2)cc1`, the growth was 96.6%.

On to `CSCCCNC(=O)c1ccc2c(c1)/C(=C/c1[nH]c(C)cc1C)C(=O)N2`, for which the growth was 27.6%.

As for `NC(=S)N=Nc1c(O)c2ccccc2c2ccccc12`, the growth was 73.6%.

As for `COc1cc(-c2cc(/C=C/C(=O)c3ccc(Cl)c(Cl)c3)[nH]n2)cc(OC)c1OC`, the growth is 77.4%.

As to `COc1cc(Cl)cc(-c2nn(-c3cccc(NC(=O)Nc4ccc(Cl)c(Cl)c4)c3)cc2-c2ccncc2)c1`, the growth is 13.3%.

Turning to `N=C(N)c1ccc(-c2ccc(-c3cccs3)s2)cc1`, the growth is -19.8% (active).

On to `COC(=O)c1c(-c2ccccc2)csc1NC(=O)c1c(-c2ccccc2)noc1C`, for which the growth was 79.9%.

Turning to `C#Cc1ccc(-n2c(/C=C/c3ccc(C(F)(F)F)cc3)nc3ncccc3c2=O)cc1`, the growth is -42.6% (active).

With `O=C(N/N=C/c1ccccc1)C(Oc1ccccc1)c1ccccc1` (stereo not given), the growth was 102%.

On to `COc1ccc2nc3ccccc3c(NCCNCC(C)O)c2c1` (stereo not given), for which the growth was 11.8%.

Consider `OCC1OC(n2cnc3c(N/N=C\c4ccccn4)ncnc32)C(O)C1O` (stereo not given), for which the growth is 21.6%.

As for `CCOC(=O)N/N=C\C(C)=N\NC(=O)OCC`, the growth is 102%.

As to `O=C(O)c1ccc(Cl)cc1Nc1ccc(F)cc1`, the growth was 38%.

For the compound `COc1cccc(NC(=O)c2sc3nc4c(cc3c2N)C(O)CCC4)c1` (stereo not given), the growth was 49.1%.

For `Cc1cccc(C)c1NC(=O)c1sc2nc3c(cc2c1N)C(=O)CCC3`, the growth was 101%.

In the case of `C[C@]12CC[C@@H]3c4ccc(O)cc4C[C@@H](O)[C@H]3[C@@H]1CC[C@@H]2O`, the growth is 105%.
